Assay results reported in PubChem BioAssay (NCATS).
Results filed as inconclusive are left out. Calls of active or inactive are those of the source. Calls follow the shape of the dose curve; as a rule, active = well fitted curve in the direction sought with a large enough effect; inconclusive = small, poorly fitted or top-dose-only effect, or another doubt; inactive = no such curve, though single readings can be large; an effect the other way counts as inactive or inconclusive.

Experiments:
[1] = qHTS of pediatric cancer cell lines to identify multiple opportunities for drug repurposing: Primary screen for DAOY cells (AID 1347090);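 also: series mostly up to about 46 µM; plate controls were DMSO for no effect and bortezomib for full effect; nearly all actives have a fitted effect of over 55% in size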
Procedure, shortened: (§1)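 Eight- or eleven-point concentration series, 48 h treatment at 37 degrees C in growth media; readout CellTiter-Glo luminescence. Potency and efficacy were taken from the concentration-response curves.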

[2] = qHTS of pediatric cancer cell lines to identify multiple opportunities for drug repurposing: Primary screen for SJ-GBM2 cells (AID 1347091);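 also: plate controls were DMSO neutral control for no effect and bortezomib for full effect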
Procedure, shortened: as §1

[3] = qHTS of pediatric cancer cell lines to identify multiple opportunities for drug repurposing: Primary screen for A673 cells (AID 1347092); also: % is scaled to controls: 0 for no effect and ±100 for the full control effect; nearly all actives have a fitted effect of over 45% in size
Procedure, shortened: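 A673 cells (500-1,000 cells/well in growth media) were pre-incubated 5 h at 37 degrees C, then exposed to compounds for 48 h. Viability was read as CellTiter-Glo luminescence; concentration-response curves came directly from the primary screen.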

[4] = qHTS of pediatric cancer cell lines to identify multiple opportunities for drug repurposing: Primary screen for SK-N-MC cells (AID 1347093); also: potency is read from the fitted curve at half-maximal effect;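 as to activity change, negative = cytotoxic: series mostly up to about 46 µM; plate controls were DMSO neutral control for no effect and bortezomib for full effect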
Procedure, shortened: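 Metabolically active cells were quantified by ATP-dependent luminescence (CellTiter-Glo, 15 min at room temperature) following 48 h treatment. Cells had been plated at 500-1,000 per well and settled for 5 h beforehand.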

[5] = qHTS of pediatric cancer cell lines to identify multiple opportunities for drug repurposing: Primary screen for BT-37 cells (AID 1347094);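 also: series mostly up to about 57 µM; plate controls were DMSO for no effect and bortezomib for full effect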
Procedure, shortened: (§2)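 Plated cells (500-1,000 per well, growth media) were allowed to settle for 5 hours, treated with compound dilutions for 48 hours, then lysed with CellTiter-Glo for 15 min at room temperature before luminescence reading.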

[6] = qHTS of pediatric cancer cell lines to identify multiple opportunities for drug repurposing: Primary screen for NB-EBc1 cells (AID 1347095);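 also: plate controls were DMSO neutral control for no effect and bortezomib for full effect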
Procedure, shortened: as §2

[7] = qHTS of pediatric cancer cell lines to identify multiple opportunities for drug repurposing: Primary screen for U-2 OS cells (AID 1347096);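 also: plate controls were DMSO wells for no effect and bortezomib positive control wells for full effect; nearly all actives have a fitted effect of over 50% in size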
Procedure, shortened: (§3)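 Cells (500-1,000/well) in growth media were settled 5 h at 37 degrees C, then given compounds for 48 h. Viability was read as CellTiter-Glo luminescence. Primary runs used MIPE at 11 points (0.78 nM-46 µM) and NPC at 8 points (0.59 nM-46 µM); follow-ups used 11 points.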

[8] = qHTS of pediatric cancer cell lines to identify multiple opportunities for drug repurposing: Primary screen for Saos-2 cells (AID 1347097); also: % is scaled to controls: 0 for no effect and ±100 for the full control effect; nearly all actives have a fitted effect of over 40% in size
Procedure, shortened: as §2

[9] = qHTS of pediatric cancer cell lines to identify multiple opportunities for drug repurposing: Primary screen for SK-N-SH cells (AID 1347098);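 also: DMSO served as neutral control and bortezomib at 2.3 µM as positive control; % is scaled to controls: 0 for no effect and ±100 for the full control effect; nearly all actives have a fitted effect of over 65% in size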
Procedure, shortened: (§4)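 Cells (500-1,000/well) rested 5 h, then received compounds for 48 h; metabolically active cells were measured by CellTiter-Glo luminescence. Final concentrations spanned up to 46 µM (MIPE, 11-point) or 0.59 nM-46 µM (NPC, 8-point) in primary screens, 11-point in follow-ups.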

[10] = qHTS of pediatric cancer cell lines to identify multiple opportunities for drug repurposing: Primary screen for NB1643 cells (AID 1347099);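 also: plate controls were DMSO neutral control for no effect and bortezomib positive control for full effect; nearly all actives have a fitted effect of over 50% in size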
Procedure, shortened: as §2

[11] = qHTS of pediatric cancer cell lines to identify multiple opportunities for drug repurposing: Primary screen for LAN-5 cells (AID 1347100);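 also: plate controls were DMSO neutral control for no effect and bortezomib positive control for full effect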
Procedure, shortened: as §3

[12] = qHTS of pediatric cancer cell lines to identify multiple opportunities for drug repurposing: Primary screen for BT-12 cells (AID 1347101);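 also: plate controls were DMSO for no effect and bortezomib positive control for full effect; nearly all actives have a fitted effect of over 25% in size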
Procedure, shortened: as §4

[13] = qHTS of pediatric cancer cell lines to identify multiple opportunities for drug repurposing: Primary screen for Rh18 cells (AID 1347102); also: % is scaled to controls: 0 for no effect and ±100 for the full control effect; nearly all actives have a fitted effect of over 65% in size
Procedure, shortened: as §3

[14] = qHTS of pediatric cancer cell lines to identify multiple opportunities for drug repurposing: Primary screen for RD cells (AID 1347104);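 also: plate controls were DMSO for no effect and bortezomib for full effect; nearly all actives have a fitted effect of over 55% in size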
Procedure, shortened: as §2

[15] = qHTS of pediatric cancer cell lines to identify multiple opportunities for drug repurposing: Primary screen for MG 63 (6-TG R) cells (AID 1347105); also: % is scaled to controls: 0 for no effect and ±100 for the full control effect; nearly all actives have a fitted effect of over 50% in size
Procedure, shortened: as §2

[16] = qHTS of pediatric cancer cell lines to identify multiple opportunities for drug repurposing: Primary screen for control Hh wild type fibroblast cells (AID 1347106);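 also: series mostly up to about 46 µM; % is scaled to controls: 0 for no effect and ±100 for the full control effect; a drop in luminescence marks cytotoxicity and a rise apparent proliferation; nearly all actives have a fitted effect of over 55% in size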
Procedure, shortened: as §3

[17] = qHTS of pediatric cancer cell lines to identify multiple opportunities for drug repurposing: Primary screen for Rh30 cells (AID 1347107); also: series mostly up to about 46 µM; % is scaled to controls: 0 for no effect and ±100 for the full control effect; nearly all actives have a fitted effect of over 75% in size
Procedure, shortened: as §3

[18] = qHTS of pediatric cancer cell lines to identify multiple opportunities for drug repurposing: Primary screen for OHS-50 cells (AID 1347103);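 also: plate controls were DMSO neutral control for no effect and bortezomib positive control for full effect; nearly all actives have a fitted effect of over 40% in size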
Procedure, shortened: as §4

[19] = qHTS of pediatric cancer cell lines to identify multiple opportunities for drug repurposing: Primary screen for Rh41 cells (AID 1347108);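 also: series mostly up to about 46 µM; luminescence drop marks cytotoxic hits; nearly all actives have a fitted effect of over 70% in size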
Procedure, shortened: as §2

[20] = qHTS of pediatric cancer cell lines to identify multiple opportunities for drug repurposing: Confirmatory screen for A673 cells (AID 1347110);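 also: plate controls were DMSO neutral control for no effect and bortezomib positive control for full effect; nearly all actives have a fitted effect of over 65% in size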
Procedure, shortened: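 A673 cells seeded at 500-1,000 cells/well, rested 5 h, then dosed; primary MIPE 11-point (0.78 nM to 46 µM), NPC (0.59 nM to 46 µM); confirmatory 11-point. CellTiter-Glo luminescence after 48 h.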

O=C1Nc2cc(Cl)ccc2Oc2ccccc21
inactive: Potency [1] | Potency [2] | Potency [3] | Potency [4] | Potency [5] | Potency [6] | Potency [7] | Potency [8] | Potency [9] | Potency [10] | Potency [11] | Potency [12] | Potency [13] | Potency [14] | Potency [15] | Potency [16] | Potency [17]

NCC[C@H](O)C(=O)N[C@@H]1C[C@H](N)[C@@H](O[C@H]2O[C@H](CN)[C@@H](O)[C@H](O)[C@@H]2O)[C@H](O)[C@@H]1O[C@H]1O[C@H](CO)[C@@H](O)[C@H](N)[C@@H]1O
inactive: activity change, negative = cytotoxic [1] 11.4% [at 0.597 µM] | activity change, negative = cytotoxic [2] 26.2% [at 0.597 µM] | activity change, negative = cytotoxic [3] -3.3% [at 0.597 µM] | activity change, negative = cytotoxic [4] -10.7% [at 0.597 µM] | activity change, negative = cytotoxic [5] 11.5% [at 0.745 µM] | activity change, negative = cytotoxic [6] 17.9% [at 0.597 µM] | activity change, negative = cytotoxic [7] 14.2% [at 0.597 µM] | activity change, negative = cytotoxic [8] 9.12% [at 0.597 µM] | activity change, negative = cytotoxic [9] -13.1% [at 0.741 µM] | activity change, negative = cytotoxic [10] 2.83% [at 0.597 µM] | activity change, negative = cytotoxic [11] 0.172% [at 0.597 µM] | activity change, negative = cytotoxic [12] 5.54% [at 0.745 µM] | activity change, negative = cytotoxic [13] 1.72% [at 0.597 µM] | activity change, negative = cytotoxic [18] 17.5% [at 0.73 µM] | activity change, negative = cytotoxic [14] 8.3% [at 0.597 µM] | activity change, negative = cytotoxic [15] -9.26% [at 0.597 µM] | activity change, negative = cytotoxic [17] 20.7% [at 0.597 µM] | activity change, negative = cytotoxic [19] 34.1% [at 0.597 µM]

Cc1ccc(C(C)OC(=O)C2(C)CCC(C(=O)O)C2(C)C)cc1 (stereo not drawn)
inactive: Potency [1] | Potency [2] | Potency [3] | Potency [4] | Potency [5] | Potency [6] | Potency [7] | Potency [8] | Potency [9] | Potency [10] | Potency [11] | Potency [12] | Potency [13] | Potency [18] | Potency [14] | Potency [16] | Potency [17] | Potency [19]

COCCc1ccc(OCC2CO2)cc1 (stereo not drawn)
inactive: Potency [1] | Potency [2] | Potency [3] | Potency [4] | Potency [5] | Potency [6] | Potency [7] | Potency [8] | Potency [9] | Potency [10] | Potency [11] | Potency [12] | Potency [13] | Potency [18] | Potency [15] | Potency [16] | Potency [17] | Potency [19]

CC(NC(CCc1ccccc1)C(=O)O)C(=O)N1C(=O)N(C)CC1C(=O)O (stereo not drawn)
inactive: Potency [1] | Potency [2] | Potency [3] | Potency [4] | Potency [5] | Potency [6] | Potency [7] | Potency [8] | Potency [9] | Potency [10] | Potency [11] | Potency [12] | Potency [13] | Potency [18] | Potency [14] | Potency [17] | Potency [19]

COC(=O)/C=C(/C)N
inactive: Potency [1] | Potency [2] | Potency [3] | Potency [4] | Potency [5] | Potency [6] | Potency [7] | Potency [8] | Potency [9] | Potency [10] | Potency [11] | Potency [12] | Potency [13] | Potency [14] | Potency [15] | Potency [16] | Potency [17] | Potency [19]

CCCCCCn1c(=O)c2c(ncn2C)n(C)c1=O
inactive: Potency [1] | Potency [2] | Potency [3] | Potency [4] | Potency [5] | Potency [6] | Potency [7] | Potency [8] | Potency [9] | Potency [10] | Potency [11] | Potency [12] | Potency [13] | Potency [14] | Potency [16] | Potency [17] | Potency [19]

CC(=O)OCC(=O)[C@@]1(O)[C@H](OC(C)=O)C[C@H]2[C@@H]3CCC4=CC(=O)C=C[C@]4(C)[C@@]3(F)[C@@H](O)C[C@@]21C
inactive: Potency [1] | Potency [2] | Potency [3] | Potency [4] | Potency [5] | Potency [6] | Potency [7] | Potency [8] | Potency [9] | Potency [10] | Potency [11] | Potency [12] | Potency [13] | Potency [18] | Potency [15] | Potency [16] | Potency [17] | Potency [19] | Potency [20]

CO/N=C(/C(=O)N[C@@H]1C(=O)N2C(C(=O)OCOC(=O)C(C)(C)C)=C(C)CS[C@H]12)c1csc(N)n1
inactive: Potency [1] | Potency [2] | Potency [3] | Potency [5] | Potency [6] | Potency [7] | Potency [8] | Potency [9] | Potency [10] | Potency [11] | Potency [12] | Potency [13] | Potency [18] | Potency [14] | Potency [15] | Potency [17] | Potency [19]
active: Potency [4] 26.6 µM

Cc1ncc(CO)c(CO)c1O
inactive: Potency [1] | Potency [2] | Potency [3] | Potency [4] | Potency [5] | Potency [6] | Potency [7] | Potency [8] | Potency [9] | Potency [10] | Potency [11] | Potency [12] | Potency [13] | Potency [18] | Potency [14] | Potency [16] | Potency [17] | Potency [19]

O=C(CCOCCOCCOCCOCCC(=O)Nc1c(I)cc(I)c(C(=O)O)c1I)Nc1c(I)cc(I)c(C(=O)O)c1I
inactive: Potency [1] | Potency [2] | Potency [3] | Potency [4] | Potency [5] | Potency [6] | Potency [7] | Potency [8] | Potency [9] | Potency [10] | Potency [11] | Potency [12] | Potency [13] | Potency [18] | Potency [15] | Potency [16] | Potency [17] | Potency [19]

CCCCOCCOC(=O)c1cccnc1
inactive: Potency [1] | Potency [2] | Potency [3] | Potency [4] | Potency [5] | Potency [6] | Potency [7] | Potency [8] | Potency [9] | Potency [10] | Potency [11] | Potency [12] | Potency [13] | Potency [18] | Potency [16] | Potency [17] | Potency [19]

CCCCCCCCCCCCCCCCCCN(C)C
inactive: Potency [1] | Potency [2] | Potency [3] | Potency [4] | Potency [5] | Potency [6] | Potency [7] | Potency [8] | Potency [9] | Potency [10] | Potency [11] | Potency [12] | Potency [13] | Potency [14] | Potency [15] | Potency [16] | Potency [17] | Potency [19]

CN1C(CSCC(F)(F)F)Nc2cc(Cl)c(S(N)(=O)=O)cc2S1(=O)=O (stereo not drawn)
inactive: Potency [1] | Potency [2] | Potency [3] | Potency [4] | Potency [5] | Potency [6] | Potency [7] | Potency [8] | Potency [9] | Potency [10] | Potency [11] | Potency [12] | Potency [13] | Potency [14] | Potency [15] | Potency [16] | Potency [17]
